Test results as given in PubChem BioAssay AID722 (NMMLSC, 2007).
The whole screen tested about 1,300 compounds, of which about 40 (3%) were called active. The full list was thinned out, with actives kept by preference. Unmarked numbers belong to inactive results. No stated cut-off is given here; in the data, active means inhibition above about 30%; inactive means the rest.

molecular target: fMet-Leu-Phe receptor (Homo sapiens) (UniProt P21462); experiment: human FPR1 ligand displacement screen – cell-based, flow cytometry, SAR analysis, primary screen (AID 722); details: FPR-expressing cells, fluorescent ligand binding inhibition, hits give high values, concentration not given here
Sequence (P21462 whole entry, looked up): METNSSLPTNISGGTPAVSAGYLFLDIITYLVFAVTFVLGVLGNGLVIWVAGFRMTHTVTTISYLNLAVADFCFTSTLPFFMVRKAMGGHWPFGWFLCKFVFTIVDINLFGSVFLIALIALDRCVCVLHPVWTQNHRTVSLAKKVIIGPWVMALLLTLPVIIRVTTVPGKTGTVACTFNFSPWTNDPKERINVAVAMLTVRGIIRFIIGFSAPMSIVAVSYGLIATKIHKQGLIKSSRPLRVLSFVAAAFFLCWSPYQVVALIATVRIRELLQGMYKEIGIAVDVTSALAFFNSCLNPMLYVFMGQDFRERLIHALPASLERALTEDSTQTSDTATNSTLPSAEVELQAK

Structure (SMILES)	inhibition
CCCCN(Cc1ccco1)C(=O)c1noc2c1CCCCC2	0.1%
O=C1C(=O)N(Cc2cccnc2)C(c2ccccc2Cl)/C1=C(\O)c1ccccc1 (stereo not given)	1.8%
COc1ccc(-c2c(C)[nH]n3c(=O)c(Cc4ccccc4)c(C)nc23)cc1	6.3%
COc1ccc(C2C(C(=O)c3cccs3)=C(O)C(=O)N2CCN2CCOCC2)cc1 (stereo not given)	9.7%
COc1ccc(OC)c(C2/C(=C(\O)c3ccccc3)C(=O)C(=O)N2c2nc3ccccc3s2)c1 (stereo not given)	-1.7%
CCOC(=O)c1c(NC(=O)c2ccco2)sc2c1CCC(C)C2 (stereo not given)	-0.4%
CCOc1ccc(C2/C(=C(/O)c3ccccc3)C(=O)C(=O)N2CCO)cc1 (stereo not given)	1.5%
CCOC(=O)c1c(NC(=O)C2CCCC2)sc2c1CCC(CC)C2 (stereo not given)	-13.3%
COc1cccc(C2/C(=C(\O)c3ccc(F)cc3)C(=O)C(=O)N2Cc2cccnc2)c1 (stereo not given)	1%
O=C(C1=C(O)C(=O)N(c2nncs2)C1c1ccccc1F)c1cccs1 (stereo not given)	-6.8%
O=C1C(=O)N(c2nc3ccccc3s2)C(c2cccc(F)c2)/C1=C(\O)c1ccccc1 (stereo not given)	4.3%
COCCN1C(=O)C(=O)/C(=C(/O)c2ccccc2)C1c1cc(OC)ccc1OC (stereo not given)	69.8% (active)
Cc1ccccc1C(=O)N1C(=S)C(c2ccc(F)cc2)=NC12CCN(C)CC2	3.3%
O=C(Oc1ccc2c(=O)c(-c3ccccc3Cl)c(C(F)(F)F)oc2c1)c1cccs1	70% (active)
COc1ccc(/C(O)=C2\C(=O)C(=O)N(CCN3CCOCC3)C2c2ccc(Br)cc2)cc1 (stereo not given)	2.9%
Fc1cccc(-c2nn(CN3CCCCC3)c(=S)n2-c2ccccc2)c1	4.7%
COC(=O)c1c[nH]n2c(=O)cc(C3CCNCC3)nc12	-1.9%
CCOC(=O)C1NN=C(C(=O)c2ccccc2)C1c1ccccc1 (stereo not given)	-1%

Structure (SMILES)	inhibition
O=C(C1=C(O)C(=O)N(CCc2ccccc2)C1c1ccc(Cl)cc1)c1cccs1 (stereo not given)	77.6% (active)
COc1ccc(-c2c(C(F)(F)F)oc3cc(OC(=O)c4ccco4)ccc3c2=O)cc1OC	43.5% (active)
Cn1c(NCCO)nc2c1c(=O)n(Cc1cccc(F)c1)c(=O)n2C	6.7%
COc1ccc(C2/C(=C(/O)c3ccccc3)C(=O)C(=O)N2c2ccc(C)c(Br)c2)c(OC)c1 (stereo not given)	-1.6%
Cc1nc2c(-c3ccc(Cl)cc3)c(C(F)(F)F)[nH]n2c(=O)c1Cc1ccccc1	50.1% (active)
COc1ccc(C2C(C(=O)c3ccco3)=C(O)C(=O)N2CCN2CCOCC2)cc1OC (stereo not given)	-43.5%
CC(C)c1ccc(C2/C(=C(\O)c3ccccc3)C(=O)C(=O)N2Cc2cccnc2)cc1 (stereo not given)	40.5% (active)
COc1ccc(Cl)cc1N1C(=O)CSC1c1ccccc1F (stereo not given)	4.1%
Cc1ccc(/C(O)=C2\C(=O)C(=O)NC2c2ccc(F)cc2)cc1 (stereo not given)	10%
O=C(O)CCCN1C(=O)C(=O)/C(=C(/O)c2ccccc2)C1c1ccc(F)cc1 (stereo not given)	5.5%
CCc1c(C)nc2c(-c3ccc(OC)cc3)c(C)[nH]n2c1=O	12.9%
O=C1CSC(c2ccc(Br)cc2)N1c1cccc(Cl)c1 (stereo not given)	2.7%
COc1ccc(C2C(C(=O)c3cccs3)=C(O)C(=O)N2CCCN2CCOCC2)cc1 (stereo not given)	6.5%
N#Cc1c(N/C(=C\C(=O)c2ccccc2)C(=O)O)sc2c1CCC2	53% (active)
Cc1ccc(/C(O)=C2\C(=O)C(=O)NC2c2ccccc2)cc1 (stereo not given)	0.5%
O=C(Oc1ccc2c(=O)c(Oc3ccccc3Br)c(C(F)(F)F)oc2c1)c1cccs1	37.2% (active)
CCOC(=O)c1cc(C)sc1NC(=O)c1ccc(OC)cc1	-6.6%
